Assay outcomes deposited in PubChem by several laboratories.
The list is not random: actives were taken first. Their share in the collection is about 3.4%.
CendR NRP1 mod: modulators of CendR peptide binding to NRP-1, primary screen, biochemical, fluorescence polarization, uHTS. FAM-RPARPAR peptide binding to NRP-1. inhibition, % at 25 µM. Neuropilin-1 (Homo sapiens), O14786. 360,000 compounds, 0.85% hits. AID 602438, 2012;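 active = inhibition or corrected inhibition above about 18%, plus a signal ratio from 0.5 to 1.5, limit read from the data, passing the limit was not always enough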
ADAM17 inh: ADAM17 inhibitors, primary screen, biochemical, QFRET | Disintegrin and metalloproteinase domain-containing protein 17 (Homo sapiens), P78536 | recombinant ADAM17, EDANS/DABCYL FRET peptide cleavage | inhibition, % at 6.95 µM | 370,000 compounds, 0.83% hits | AID 720648, 2013;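 active = inhibition above the mean of compounds lying between control limits plus 3 SD, set per campaign, cut at about 8.5% in these data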
ADAM10 inh: human ADAM10 inhibitors, primary screen, biochemical, QFRET, HTS; AID 720582, 2013; 370,000 compounds, 0.62% hits; Disintegrin and metalloproteinase domain-containing protein 10 (Homo sapiens), O14672; recombinant ADAM10, EDANS/DABCYL FRET peptide cleavage, 3 h; inhibition, % at 7 µM;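 active = inhibition above a per-campaign cutoff equal to the mean of compounds falling between control-based bounds plus 3 SD, cut at about 20% in these data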
Target sequence (O14672 214-748 limits assumed): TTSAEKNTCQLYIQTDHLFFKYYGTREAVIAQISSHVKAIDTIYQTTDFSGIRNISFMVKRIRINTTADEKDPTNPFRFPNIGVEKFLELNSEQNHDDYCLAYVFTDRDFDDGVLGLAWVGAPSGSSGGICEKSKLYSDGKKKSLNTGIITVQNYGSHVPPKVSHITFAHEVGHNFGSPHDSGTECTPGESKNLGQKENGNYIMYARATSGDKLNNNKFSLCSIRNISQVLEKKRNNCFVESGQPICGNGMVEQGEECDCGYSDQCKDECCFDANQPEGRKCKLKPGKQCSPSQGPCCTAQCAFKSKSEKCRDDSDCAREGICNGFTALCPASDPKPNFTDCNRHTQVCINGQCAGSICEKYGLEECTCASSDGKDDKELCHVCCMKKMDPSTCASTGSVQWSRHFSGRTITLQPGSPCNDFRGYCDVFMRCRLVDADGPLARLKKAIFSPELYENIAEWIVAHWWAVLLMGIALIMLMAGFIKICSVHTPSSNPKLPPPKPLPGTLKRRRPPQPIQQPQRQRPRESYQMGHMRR
proKLK7 act: proKLK7 zymogen activators, primary screen, biochemical, fluorescence intensity. Kallikrein-7 (Homo sapiens), P49862. purified proKLK7, EDANS-DABCYL substrate fluorescence; 100% is mature enzyme control, 0% vehicle. activation, % at 7 µM. 370,000 compounds, 0.9% hits. AID 652039, 2013;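 active = activation above the mean of all tested compounds plus 3 SD, computed per campaign excluding outliers beyond control limits, cut at about 13% in these data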
HGIII-sPLA2 inh: human group III sPLA2 inhibitors, primary screen, biochemical, QFRET, BODIPY PC-A2 liposome substrate. inhibition, % at 12.2 µM. 370,000 compounds, 0.56% hits. Group 3 secretory phospholipase A2 (Homo sapiens), Q9NZ20. QFRET BODIPY PC-A2 liposome hydrolysis, fluorescence. AID 743126, 2013;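 active = inhibition above mean plus 3 SD of compounds lying within the high and low control bounds, cut at about 19% in these data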
hGIII sPLA2 conf: human group III sPLA2 inhibitors, confirmation, biochemical, QFRET, triplicate | shares compounds with HGIII-sPLA2 inh | recombinant hGIII-sPLA2, BODIPY PC-A2 QFRET fluorescence | inhibition, % at 12.2 µM | 2,000 compounds, 34% hits;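 active = mean inhibition across triplicates above the hit cutoff set in the earlier primary screen, cut at about 19% in these data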
535nm interf: 535nm fluorescence optical interference, confirmation, artefact control for HGIII-sPLA2 inhibitor project, biochemical, QFRET | shares compounds with HGIII-sPLA2 inh | BODIPY FL product fluorescence interference | inhibition, % at 12.2 µM | 2,000 compounds, 8.5% hits;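 active = average inhibition above the solvent-only control mean plus 3 SD, cut at about 6% in these data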
535nm interf DR: 535nm fluorescence optical interference, dose response, artefact control for HGIII-sPLA2 inhibitor project, biochemical, QFRET; shares compounds with HGIII-sPLA2 inh; BODIPY FL product fluorescence interference, cell-free; IC50, µM; 240 tested, under 10 active;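 active = IC50 at or below 10 µM; inactive = IC50 above 10 µM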
A number is an active result; i = inactive; nt = not tested or not shown; ! = a repeat was not active.

SMILES	CendR NRP1 mod	ADAM17 inh	ADAM10 inh	proKLK7 act	HGIII-sPLA2 inh	hGIII sPLA2 conf	535nm interf	others
Fc1ccccc1Cn1ccc2ccc(-c3ccc4ccn(Cc5ccccc5)c4c3)cc21	nt	i	i	i	i	nt	nt
CC(C)NC(=S)N/N=C/c1ccc2c(c1)OCCO2	i	i	i	i	19	i	i
O=C(Nc1ccc2ccccc2c1)c1cn(-c2ccccc2)nc1-c1cccs1	i	i	i	i	i	nt	nt
CCCCNC(=O)C[C@H]1C[C@@]2(C(=O)OC)C(=C[C@H](COCc3ccccc3)O[C@@H]2C)N(Cc2ccc3c(c2)OCO3)C1=O	nt	i	i	i	i	nt	nt
C[C@H](NC(=O)c1nc[nH]c1C(=O)NCc1ccc(CNC(=O)OC(C)(C)C)cc1)C(=O)OC(C)(C)C	i	i	i	i	i	nt	nt
COc1cccc(Nc2nc(C(N)C(C)C)cs2)n1 (centres undefined)	i	i	i	i	27.5	i	i
Cc1cc2nc(-c3ccc[nH]c3=O)n(Cc3ccccc3F)c2cc1C	i	i	i	i	19	i	i
O=C(O)CCN1C(=O)/C(=C/c2cccc(OCc3ccc(F)cc3)c2)SC1=S	nt	i	i	nt	i	nt	nt
O=C(NNc1nc2ccc(Cl)cc2s1)c1cc(-c2cccs2)nc2ccccc12	i	i	i	i	28	35	13
COc1ccccc1CCN=C(N)NS(=O)(=O)c1cccs1	i	i	i	i	i	nt	nt
COc1ccc(NCc2ccc([N+](=O)[O-])s2)c(OC)c1	i	i	i	i	25	i	i
COc1ccc(C2=NS(=O)(=O)N(C)C(C(=O)NC3CCCC3)=C2)cc1OC	i	i	i	i	i	nt	nt
O=C(COC(=O)c1ccco1)NCc1ccc2c(c1)OCO2	i	i	i	i	i	nt	nt
Cn1c(Cc2cccs2)nnc1SCC(=O)Nc1ccc2c(c1)OCO2	nt	i	i	i	i	nt	nt
COc1cccc(-c2nc(-c3ccccc3)c3ccc(Cl)cc3n2)c1	i	i	i	i	20.4	i	i
C[C@H]1COc2cccc(N3CCSCC3)c2S(=O)(=O)N1C	nt	i	i	i	i	nt	nt
Cc1ncc(CO)c(/C=N/NC(=S)Nc2ccc(F)cc2)c1O	i	i	i	i	20	20	i
C=CCn1c(SCc2n[nH]c(=S)n2-c2ccccc2)nnc1-c1ccccc1	i	i	i	i	20	i	i
Cc1nc2ccccn2c1C(=O)NNC(=S)Nc1ccc(Cl)cc1	i	i	i	i	i	nt	nt
CCN(CC)c1ccc(/C=C/c2cc(-c3ccccc3)c3ccccc3n2)cc1	i	i	i	i	25.4	i	i
S=c1[nH]nc(-c2ccc3c(c2)OCO3)n1-c1ccccc1	i	i	i	i	25	23	i
COc1ccc(C(CCOC(=O)Oc2ccccc2)c2cc(OC)cc(OC)c2)cc1 (centres undefined)	nt	i	i	i	i	nt	nt
CCCCn1c(NC(C)=O)c(C#N)c2nc3ccccc3nc21	i	i	i	i	i	nt	nt
CN(C)c1ccc(/C=N/NC(=S)NCc2ccco2)cc1	i	i	i	i	26	i	i
O=C(NNC(=S)Nc1ccccc1)c1ccc2ncccc2c1	i	i	i	i	24.0	30.2	i	535nm interf DR=i
SMILES	CendR NRP1 mod	ADAM17 inh	ADAM10 inh	proKLK7 act	HGIII-sPLA2 inh	hGIII sPLA2 conf	535nm interf	others
S=c1[nH]nc(-c2ccc(Cl)cc2)n1/N=C/C=C/c1ccco1	i	i	i	i	25	30	i
O=C(Nc1ccccc1)OC[C@@H]1CSCCS(=O)(=O)N1	nt	i	i	i	i	nt	nt
Cn1c(=O)c2cc(S(=O)(=O)N3CCN(CCO)CC3)ccc2n(C)c1=O	nt	i	i	i	i	nt	nt
CCCC(=O)Nc1c(-c2ccccc2)c(=O)c(C)nn1-c1ccccc1	i	i	i	i	20.1	i	i
CC(C)C(N)c1csc(NC(=O)Nc2cccc(Cl)c2)n1 (centres undefined)	i	i	i	i	22	i	i
C[N+]1=C(N)N[C@@]2(C=C3CCCCC3n3c(=O)n(-c4ccccc4)c(=O)n32)C1 (some centres undefined)	nt	i	i	i	i	nt	nt
COc1ccccc1CNc1ccc(CNc2ncn[nH]2)cc1	i	i	i	i	i	nt	nt
COc1cc([N+](=O)[O-])c(OC)cc1SCc1n[nH]c(=S)n1-c1ccc(C)cc1	i	i	i	i	19.3	22.1	i
O=C1CN(c2nc(-c3ccccc3)c3cc(Cl)ccc3n2)c2ccccc2N1	i	i	i	i	21	i	i
Nc1c(C(=O)N2CCOCC2)cnn1Cc1ccccc1	nt	i	i	i	i	nt	nt
FC(F)(F)c1cccc(NC(=S)NCCN2CCOCC2)c1	i	i	i	i	i	nt	nt
CN(C)c1cccc(C(=O)NNC(=S)NC2CC3CCC2C3)c1 (centres undefined)	i	i	i	i	20	25	i
COc1cccc(Nc2nc(C(N)CC(C)C)cs2)n1 (centres undefined)	i	i	i	i	i	nt	nt
O=C(NNC(=S)NC1CCCCC1)c1ccccc1Br	i	i	i	i	21.3	29.3	i	535nm interf DR=i
CCOc1ccc(C2CC(c3ccc(CC)cc3)Nc3nc(N)nn32)cc1 (centres undefined)	i	i	i	i	22	i	i
O=S(=O)(/N=C(/Nc1cc(N2CCOCC2)ncn1)c1ccc(F)cc1)c1ccccc1	i	i	i	i	19.6!	i	i
COc1ccc(CNC(=O)[C@@H]2CC=C[C@@H]3CCN(C4CCCCC4)C(=O)[C@@H]32)cc1	i	i	i	i	i	nt	nt
CCC(=O)Nc1ccc2c(c1)C(=O)N(C)[C@@H]1CC[C@@H](CC(=O)NCCN3CCCCC3)O[C@H]1CO2	nt	i	i	i	21	i	i
COc1ccc(-n2c(SCC(=O)NNC(=S)Nc3ccc(C)cc3)nnc2-c2ccccc2)cc1	nt	i	i	i	31.0	i	i
O=C(COc1ccc(/C=N/NC(=O)c2ccncc2)cc1)Nc1cccc([N+](=O)[O-])c1	i	i	i	i	i	nt	nt
